Reference: the supplement of paper PMC8285479
Structures can show the parent of a compound that is named as a salt. ± gives the standard deviation of the averaged measurements. Whole data set: some 1,900 compounds, median “normalised cell viability (NPI; 0 = phenylarsine oxide control, 1 = DMSO control)” near 1, cut for the lowest 2% near 0.039. Shown is part of a subset that was picked to be rich in the lowest values.

Test system: NCI-H1944
Assay: normalised cell viability (NPI; 0 = phenylarsine oxide control, 1 = DMSO control) (fraction of DMSO control); NCI-H1944 is a non-small cell lung cancer line; higher = more viable cells (less compound toxicity)
Details: 6 days
[1] = glucocorticoid arm: hydrocortisone 2.75 uM co-treatment, compound 1 µM
[2] = glucocorticoid arm: hydrocortisone 2.75 uM co-treatment, compound 5 µM
[3] = glucocorticoid arm: hydrocortisone 2.75 uM pre-treated 2 days and continued, compound 1 µM
[4] = glucocorticoid arm: hydrocortisone 2.75 uM pre-treated 2 days and continued, compound 5 µM
[5] = glucocorticoid arm: vehicle, compound 1 µM
[6] = glucocorticoid arm: vehicle, compound 5 µM
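Also: CTB read-out in 384-well plates, triplicate wells, NPI normalised per plate against 1 µM phenylarsine oxide (0) and 0.1% DMSO (1) controls.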

SMILES | normalised cell viability [1] | normalised cell viability [2] | normalised cell viability [3] | normalised cell viability [4] | normalised cell viability [5] | normalised cell viability [6]
N=C(NC(=O)c1nc(Cl)c(N)nc1N)Nc1ccccc1 [Phenamil methanesulfonate] | 1.01 ± 0.011 | 1.04 ± 0.025 | 0.894 ± 0.22 | 1.06 ± 0.025 | 1.007 ± 0.0058 | 0.9977 ± 0.004
CCCCOc1c(C(=O)c2c(F)cc(C)cc2F)c[nH]c2nncc1-2 | 0.91 ± 0.018 | 0.988 ± 0.017 | 0.9857 ± 0.0032 | 1.02 ± 0.022 | 0.561 ± 0.04 | 0.861 ± 0.018
Cn1cc(C2=C(c3cn(CCCSC(=N)N)c4ccccc34)C(=O)NC2=O)c2ccccc21 [Ro 31-8220 Mesylate] | 0.998 ± 0.013 | 0.125 ± 0.013 | 0.973 ± 0.036 | 0.297 ± 0.087 | 1.013 ± 0.0058 | 0.0242 ± 0.0022
CN(C)CCCn1cc(C2=C(c3c[nH]c4ccccc34)C(=O)NC2=O)c2ccccc21 | 0.992 ± 0.017 | 1.06 ± 0.011 | 1.01 ± 0.02 | 1.01 ± 0.059 | 1.03 ± 0.011 | 1.05
O=Nc1ccc2oc(=O)ccc2c1 [6-Nitroso-1,2-benzopyrone] | 1.02 ± 0.01 | 1.02 ± 0.015 | 1.027 ± 0.0058 | 0.857 ± 0.29 | 1.013 ± 0.0058 | 1.02 ± 0.01
CN(C)CCC(c1ccc(Br)cc1)c1ccccn1 (single isomer, unassigned; (+)) [(+)-Brompheniramine maleate] | 1.01 ± 0.017 | 1.023 ± 0.0058 | 1.05 ± 0.04 | 1.03 ± 0.021 | 1.006 ± 0.0069 | 1.02 ± 0.011
Nc1ncnc2c1ncn2[C@@H]1O[C@H](COP(=O)(O)CP(=O)(O)OP(=O)([O-])O)[C@@H](O)[C@H]1O.[Li+] [alpha,beta-Methylene adenosine 5'-triphosphate lithium salt] | 1.02 ± 0.011 | 1 ± 0.036 | 1.01 ± 0.014 | 0.992 ± 0.013 | 1.005 ± 0.0081 | 1.02 ± 0.021
Cc1nc(N=Nc2cc(S(=O)(=O)O)c3cc([N+](=O)[O-])cc(S(=O)(=O)O)c3c2)c(COP(=O)(O)O)c(C=O)c1O [PPNDS tetrasodium] | 1.001 ± 0.0085 | 1.01 ± 0.037 | 1.013 ± 0.0058 | 0.857 ± 0.27 | 0.9973 ± 0.0021 | 0.999 ± 0.0098
CC(NC(=O)C(O)c1cc(F)cc(F)c1)C(=O)NC1C(=O)N(C)c2ccccc2-c2ccccc21 (stereo unspecified) | 0.973 ± 0.013 | 0.995 ± 0.017 | 0.977 ± 0.015 | 1.007 ± 0.0058 | 0.9893 ± 0.0038 | 0.9993 ± 0.0011
CO[C@H](C(=O)[C@@H](O)[C@@H](C)O)[C@@H]1Cc2cc3cc(O[C@H]4C[C@@H](O[C@H]5C[C@@H](O)[C@H](O)[C@@H](C)O5)[C@H](O)[C@@H](C)O4)c(C)c(O)c3c(O)c2C(=O)[C@H]1O[C@H]1C[C@@H](O[C@H]2C[C@@H](O[C@H]3C[C@](C)(O)[C@H](O)[C@@H](C)O3)[C@@H](O)[C@@H](C)O2)[C@H](O)[C@@H](C)O1 [Plicamycin] | 0.0675 ± 0.0023 | 0.0276 ± 0.0011 | 0.102 ± 0.0097 | 0.0631 ± 0.0043 | 0.0202 ± 0.0011 | 0.011 ± 0.0021
CC1(C2CCCC2)Cc2cc(OCC(=O)O)c(Cl)c(Cl)c2C1=O (stereo unspecified) | 0.983 ± 0.014 | 0.982 ± 0.037 | 0.9883 ± 0.0072 | 0.986 ± 0.084 | 0.998 ± 0.011 | 0.9853 ± 0.0067
Cc1ccc([N+](=O)[O-])cc1S(=O)(=O)N(C)C | 1 ± 0.018 | 0.9945 ± 0.0095 | 1 ± 0.011 | 0.978 ± 0.028 | 1.004 ± 0.0094 | 1.007 ± 0.0052
Cc1ccc([N+](=O)[O-])cc1S(=O)(=O)N(C)/N=C/c1cnc2ccc(Br)cn12 | 0.025 ± 0.0023 | 0.0304 ± 0.0032 | 0.0674 ± 0.0086 | 0.0802 ± 0.022 | 0.0104 ± 0.005 | 0.00623 ± 0.0011
CCCCC/C=C\C[C@@H](O)/C=C/c1cccc(C[C@@H](O)CCCCO)n1 | 1.005 ± 0.0081 | 1.05 ± 0.04 | 1.01 ± 0.015 | 1.04 ± 0.011 | 1.013 ± 0.0058 | 1.027 ± 0.0058
OC[C@H]1O[C@@H](n2cnc3c(N[C@H]4CCC[C@@H]4O)ncnc32)[C@H](O)[C@@H]1O | 1.017 ± 0.0058 | 1.01 ± 0.027 | 1.01 ± 0.01 | 1.01 | 0.993 ± 0.015 | 0.9927 ± 0.0095
CC[n+]1c(/C=C/C=C2/N(C)c3ccccc3C2(C)C)sc2ccccc21 | 0.467 ± 0.026 | 0.434 ± 0.017 | 0.901 ± 0.032 | 0.798 ± 0.02 | 0.237 ± 0.0069 | 0.112 ± 0.0067
NC(N)=N[C@@H](CCC(=O)O)C(=O)O [alpha-Guanidinoglutaric acid] | 1.01 ± 0.01 | 0.983 ± 0.01 | 1.006 ± 0.0063 | 1.01 ± 0.021 | 0.9917 ± 0.0038 | 1.002 ± 0.0072
CCCCCCCCOc1ccccc1C(=O)Nc1ccc(C(=O)OCC[N+](C)(CC)CC)cc1 [Otilonium Bromide] | 1.03 ± 0.01 | 1.03 ± 0.026 | 1.01 ± 0.026 | 1.03 ± 0.025 | 1.007 ± 0.0058 | 1.003 ± 0.0058
COc1cc(C(=O)NC2CCN(C)CC2)ccc1Nc1ncc2c(n1)N(C1CCCC1)CC(F)(F)C(=O)N2C | 0.354 ± 0.024 | 0.359 ± 0.031 | 0.73 ± 0.022 | 0.7627 ± 0.007 | 0.066 ± 0.0089 | 0.0695 ± 0.004
CC[C@@H]1C(=O)N(C)c2cnc(Nc3ccc(C(=O)NC4CCN(C)CC4)cc3OC)nc2N1C1CCCC1 | 0.535 ± 0.026 | 0.4 ± 0.057 | 0.797 ± 0.042 | 0.592 ± 0.083 | 0.0889 ± 0.011 | 0.0658 ± 0.0046
CC[C@@H]1C(=O)N(C)c2cnc(Nc3ccc(C(=O)N[C@H]4CC[C@H](N5CCN(CC6CC6)CC5)CC4)cc3OC)nc2N1C(C)C [BI6727 (Volasertib)] | 0.346 ± 0.023 | 0.201 ± 0.025 | 0.58 ± 0.017 | 0.213 ± 0.15 | 0.0771 ± 0.019 | 0.0219 ± 0.0034
